Here are results for 21 compounds from PubChem BioAssay (Tox21).

Experiment [1] is described as follows: qHTS assay to identify aromatase inhibitors - cell viability counter screen (AID 743084).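 Further: cells stimulated with testosterone during compound exposure; nearly all actives have a fitted effect of over 55% in size.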
Experiment [2] has as its target Aryl hydrocarbon receptor (Homo sapiens) (UniProt P35869). Kind of experiment: qHTS assay to identify small molecule that activate the aryl hydrocarbon receptor (AhR) signaling pathway (AID 743085). Further: nearly all actives have a fitted effect of over 15% in size. Further: potency means the concentration at half of the fitted maximal effect.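 On activation: HG2L7.5c1 human HepG2 liver cells with stably integrated DRE-driven firefly reporter; series mostly up to about 70 µM.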 Put shortly:
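24 h compound exposure, 37C, HepG2-derived HG2L7.5c1 cells with DRE-responsive luciferase. Readouts: fluorescence viability, then luminescence at room temperature after 30 min.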
Background: In qHTS, concentration-response curves come from the screen itself.

Experiment [3] can be described thus: qHTS assay to identify small molecule that activate the aryl hydrocarbon receptor (AhR) signaling pathway - cell viability counter screen (AID 743086).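 Further: HepG2 liver cells carrying the AhR DRE luciferase reporter; series mostly up to about 70 µM; nearly all actives have a fitted effect of over 45% in size.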 Put shortly:
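HepG2-AhR-luc (HG2L7.5c1) cells, 4000/well, were preincubated 5 h at 37C, exposed to compound in qHTS format for 24 hr at 37C, then given CellTiter-Fluor for 30 min; viability was read as fluorescence in the reporter wells.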

For experiment [4], the target named is Peroxisome proliferator-activated receptor gamma (Homo sapiens) (UniProt P37231). Put plainly: qHTS assay to identify small molecule antagonists of the peroxisome proliferator-activated receptor gamma (PPARg) signaling pathway (AID 743191; calls by dose curve; further: series mostly up to about 63 µM; nearly all actives have a fitted effect of over 30% in size). Put shortly: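 GeneBLAzer PPARg UAS-bla HEK293H cells carrying a UAS-driven beta-lactamase reporter were plated at 3000 cells/well, preincubated 5 h at 37C, then given compound for 17 h at 37C; LiveBLAzer B/G FRET substrate was read after 1 h at room temperature.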
Chain of Peroxisome proliferator-activated receptor gamma (Homo sapiens) (P37231 whole entry, looked up): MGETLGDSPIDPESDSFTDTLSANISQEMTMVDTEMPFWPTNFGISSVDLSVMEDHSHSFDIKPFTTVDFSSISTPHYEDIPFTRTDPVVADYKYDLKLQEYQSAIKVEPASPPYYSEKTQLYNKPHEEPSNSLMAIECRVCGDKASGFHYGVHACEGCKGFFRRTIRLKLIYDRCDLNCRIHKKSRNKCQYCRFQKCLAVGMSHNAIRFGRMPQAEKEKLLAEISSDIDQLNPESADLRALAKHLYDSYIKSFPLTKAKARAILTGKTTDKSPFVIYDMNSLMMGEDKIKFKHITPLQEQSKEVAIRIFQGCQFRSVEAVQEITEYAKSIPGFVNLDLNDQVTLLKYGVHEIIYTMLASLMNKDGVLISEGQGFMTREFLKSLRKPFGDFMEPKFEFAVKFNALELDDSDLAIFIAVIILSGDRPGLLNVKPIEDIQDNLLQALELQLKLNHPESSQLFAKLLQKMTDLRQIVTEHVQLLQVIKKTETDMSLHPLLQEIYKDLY

Experiment [5] in a line: qHTS assay to identify small molecule antagonists of the peroxisome proliferator-activated receptor gamma (PPARg) signaling pathway - cell viability counter screen (AID 743194). Further: nearly all actives have a fitted effect of over 55% in size. In short, it runs like this:
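PPARg-UAS-bla HEK293H cells were plated, rested 5 h at 37 C, then treated with compounds plus rosiglitazone (50 nM final) for 17 h at 37 C; viability was then read by CellTiter-Glo luminescence after 30 min at room temperature.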

Experiment [6] in a line: qHTS assay for small molecule agonists of the antioxidant response element (ARE) signaling pathway - cell viability counter screen (AID 743203; calls by dose curve; further: nearly all actives have a fitted effect of over 55% in size). Put shortly: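 ATP content via CellTiter-Glo luminescence served as the viability measure. Cells: ARE-bla HepG2, 2,000 per well. Exposure: 16 hrs, 37C/5% CO2.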
A short description of experiment [7]: qHTS assay for small molecule activators of the heat shock response signaling pathway - cell viability counter screen (AID 743209). Further: nearly all actives have a fitted effect of over 50% in size. In short, it runs like this: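 Compounds dissolved in DMSO were added to overnight-plated HSE-bla HeLa cells and left 5 h at 37 C. Cell viability was quantified by luminescence using CellTiter-Glo.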
Experiment [8] is described as follows: qHTS assay for small molecule activators of the heat shock response signaling pathway (AID 743210; active means well fitted activation curve with a large enough effect in the signal ratio in the repeat runs, with a control signal flat, not every such curve was filed as active; the % refers to the signal ratio; further: series mostly up to about 63 µM). In short, it runs like this: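 Heat shock element–beta-lactamase HeLa reporter cells; qHTS with compounds for 5 h at 37 C; detection by FRET substrate fluorescence after 2.5 h at RT.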
Experiment [9] deals with Peroxisome proliferator-activated receptor gamma (Homo sapiens) (UniProt P37231). Kind of experiment: qHTS assay to identify small molecule agonists of the peroxisome proliferator-activated receptor gamma (PPARg) signaling pathway (AID 743094; active means well fitted activation curve with a large enough effect in the signal ratio in the repeat runs, not every such curve was filed as active; the % refers to the signal ratio). Put shortly:
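Agonism was assessed in a beta-lactamase reporter system, HEK293H cells with a stably integrated UAS-bla construct under PPARg control; the 17 h treatment at 37C preceded a 1 h room-temperature FRET substrate read.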

The nature of experiment [10]: qHTS assay for small molecule agonists of the antioxidant response element (ARE) signaling pathway (AID 743202; active means well fitted activation curve with a large enough effect in the signal ratio in the repeat runs, not every such curve was filed as active; the % refers to the signal ratio). In short, it runs like this: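 Following a 16 h, 37 C exposure of reporter HepG2 cells (ARE-driven beta-lactamase, 2,000 cells/well) to compounds, FRET substrate was applied for 2 h at room temperature and fluorescence intensity recorded.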

SMILES strings stand for the structures. Where “and” joins values, the source holds several entries; their conditions need not be identical. Equal entries are not always repeated. Records with an inconclusive call do not appear. Calls of active or inactive are those of the source. Unless noted, the call rests on the fitted dose curve; in most records, active means well fitted curve in the direction sought with a large enough effect in the repeat runs; inconclusive means weak or mixed curves; inactive means no such curve, though single readings can be large; an effect the other way counts as inactive or inconclusive.

Chain of Aryl hydrocarbon receptor (Homo sapiens) (P35869 whole entry, looked up): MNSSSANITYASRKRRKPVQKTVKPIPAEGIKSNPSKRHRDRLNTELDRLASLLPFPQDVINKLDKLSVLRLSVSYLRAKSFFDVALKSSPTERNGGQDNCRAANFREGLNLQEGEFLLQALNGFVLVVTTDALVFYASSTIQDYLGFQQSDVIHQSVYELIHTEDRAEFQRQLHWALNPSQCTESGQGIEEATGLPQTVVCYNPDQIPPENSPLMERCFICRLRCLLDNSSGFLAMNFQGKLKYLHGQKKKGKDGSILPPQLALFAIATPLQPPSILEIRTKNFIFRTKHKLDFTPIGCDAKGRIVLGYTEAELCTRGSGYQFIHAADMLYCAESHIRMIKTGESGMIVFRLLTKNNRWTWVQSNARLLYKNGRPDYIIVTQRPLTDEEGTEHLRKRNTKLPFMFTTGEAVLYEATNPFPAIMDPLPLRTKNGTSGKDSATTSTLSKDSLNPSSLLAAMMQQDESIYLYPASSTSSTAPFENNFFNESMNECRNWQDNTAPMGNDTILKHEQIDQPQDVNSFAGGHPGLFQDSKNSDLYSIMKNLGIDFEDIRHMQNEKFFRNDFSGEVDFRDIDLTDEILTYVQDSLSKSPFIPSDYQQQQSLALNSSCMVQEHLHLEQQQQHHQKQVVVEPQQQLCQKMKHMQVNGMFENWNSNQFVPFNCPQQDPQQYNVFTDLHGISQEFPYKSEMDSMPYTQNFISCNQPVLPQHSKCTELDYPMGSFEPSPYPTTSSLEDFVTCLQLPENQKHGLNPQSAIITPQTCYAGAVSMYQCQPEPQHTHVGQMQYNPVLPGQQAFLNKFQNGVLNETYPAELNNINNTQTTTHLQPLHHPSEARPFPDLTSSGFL

For `CC(C)(C)C(O)(CCc1ccc(Cl)cc1)Cn1cncn1` (stereo not drawn), the call in experiment [1], in experiment [3], in [5], in experiment [6], in [7] and in experiment [8] was inactive. The Potency result in experiment [2] and in experiment [4] was “inactive” in each case.
For `Cc1ccc(N)cc1Cl`, the call in [1], in [3], in [9], in experiment [5], in experiment [6] and in experiment [7] was inactive. Moreover, the compound was classed as inactive in experiment [8]. The Potency entry in experiment [4] was “inactive”.
Take `NCCc1ccc(O)cc1`: the compound was called inactive in [1], in experiment [3], in [9], in experiment [6] and in experiment [7]. Besides, the Potency entry in experiment [2] and in [10] was “inactive” in each case.
As for `COC(=O)c1ccccc1C(=O)OC`, the compound was called inactive in experiment [1], in experiment [3], in experiment [9], in experiment [6], in experiment [7] and in [8]. Further, in experiment [2], the Potency result was “inactive”.
On to `O=C1CCCN1`, for which the result in experiment [1], in experiment [3], in experiment [9], in experiment [6], in experiment [7] and in experiment [8] was inactive. In addition, the Potency entry in experiment [2] and in experiment [10] was “inactive” throughout.
As for `O=S(=O)(c1ccc(O)cc1)c1ccc(O)cc1`, the call in [1], in [3], in [9], in [6], in experiment [7] and in [8] was inactive. Further, the Potency entry in [2] and in [10] was “inactive” each time.
Take `C=CC(N)=O`: the compound was called inactive in [1], in [3], in experiment [5], in [6], in [7] and in experiment [8]. Besides, in [2], the Potency result was “inactive”.
Regarding `CON(C)C(=O)Nc1ccc(Cl)c(Cl)c1`, the outcome in experiment [1], in experiment [3], in experiment [9], in experiment [6], in experiment [7] and in [8] was inactive. In addition, the Potency in experiment [2] is 21.8 µM (active) and 27.3 µM (active). Moreover, in experiment [10], the Potency entry is “inactive”.
As for `C#CC(C)(C)NC(=O)c1cc(Cl)cc(Cl)c1`, the compound was called inactive in [1], in [3], in experiment [5], in [6], in [7] and in experiment [8]. Also, in [2], the Potency entry is “inactive”.
As to `C[C@]12CC[C@H]3[C@@H](CC[C@@]45O[C@@H]4C(O)=C(C#N)C[C@]35C)[C@@H]1CC[C@@H]2O`, the compound was classed as inactive in [1], in [3], in [6], in [7] and in experiment [8]. Moreover, the Potency entry in experiment [2] is “inactive”.
For the compound `CC(C)C#N`, the outcome in experiment [1], in experiment [3], in experiment [9], in experiment [6], in experiment [7] and in experiment [8] was inactive. Also, the Potency result in [2] was “inactive”.
For the compound `CCCCN(CCCC)SN(C)C(=O)Oc1cccc2c1OC(C)(C)C2`, the compound was called inactive in experiment [1], in [3], in [9], in [6], in experiment [7] and in [8]. In addition, the Potency entry in experiment [2] and in experiment [10] was “inactive” each time.
Turning to `CC(C)(C)OOC(C)(C)C`, the call in experiment [1], in experiment [3], in [9], in [6], in experiment [7] and in [8] was inactive. In [2], the Potency entry is “inactive”.
Take `COCCl`: the compound was called inactive in [1], in [3], in experiment [9], in experiment [6], in [7] and in experiment [8]. The Potency entry in [2] and in [10] was “inactive” each time.
On to `OCCN(CCO)CCO`, for which the result in experiment [3], in experiment [6] and in experiment [7] was inactive.
As to `CCOP(OCC)OCC`, the result in experiment [1], in experiment [3], in experiment [9], in [6], in experiment [7] and in experiment [8] was inactive. Also, the Potency entry in [2] was “inactive”.
On to `O=c1[nH]c2ccccc2c(=O)o1`, for which the outcome in [1], in experiment [3], in experiment [9], in experiment [6], in experiment [7] and in experiment [8] was inactive. Further, the Potency entry in [2] and in [10] was “inactive” throughout.
`COC(=O)NC(=S)Nc1ccccc1NC(=S)NC(=O)OC`: the compound was called inactive in experiment [1], in experiment [3], in experiment [9], in experiment [5], in experiment [6] and in experiment [7]. For the same compound, the outcome in [8] was inactive.
Regarding `CC(C)N1C(=O)c2ccccc2NS1(=O)=O`, the call in [1], in experiment [3], in experiment [9], in experiment [6], in experiment [7] and in experiment [8] was inactive. For the same compound, the Potency entry in experiment [2] was “inactive”.
For the compound `c1ccc2c(c1)oc1ccccc12`, the call in [3], in [5], in experiment [6], in experiment [7] and in experiment [8] was inactive.
As for `Nc1ccc(Oc2ccc(N)cc2)cc1`, the outcome in [1], in experiment [3], in [9], in experiment [6], in [7] and in experiment [8] was inactive. Further, the Potency in experiment [2] is 11 µM (active).
